# Assay results from PubChem BioAssay (EPA / NIEHS).
# Values joined by “and” are separate entries in the source; they are usually repeats but may differ in a detail not shown here. Equal entries are not always repeated. Records with an inconclusive call do not appear. The source holds several records for some structures; these can differ, active in one and inactive in another. Active and inactive are the calls of the source. The calls were made as follows: active = hit-call score of the fitted dose curve at least 0.9, where 1 is the maximum; inconclusive = response in the unintended direction; inactive = score below 0.9.
# Legend:
# [1] = target: Estrogen receptor (Homo sapiens) (UniProt P03372); assay: NVS_NR_hER: NovaScreen (NVS) Nuclear Receptor Binding Assay for human Estrogen Receptor (ER) (AID 2283348)
# Outline: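 MCF7-derived receptor extract, radiolabelled ligand, competitive displacement. Read: scintillation counts at 18 h. DMSO = negative control/baseline. Primary 25 uM duplicate; follow-up concentration–response.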
# [2] = target: chimpanzee Androgen Receptor (AR), AR (gene 747460) (UniProt O97775); assay: NVS_NR_cAR: NovaScreen (NVS) Nuclear Receptor Binding Assay for chimpanzee Androgen Receptor (AR) (AID 2283346);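 also: radioligand displacement from AR measured by scintillation counting in a cell-free assay; a loss of bound radioligand signal versus DMSO counts as binding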
# Outline: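 Radioligand binding to chimpanzee AR expressed in Sf9/Sf21 cells, cell-free, measured 72 h after dosing by lysate-based scintillation counting. Loss of signal vs DMSO; initial duplicate screen at 25 uM, actives retested in concentration series.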
# [3] = target: bovine Estrogen Receptor (ER), ESR1 (gene 407238) (UniProt P49884); assay: NVS_NR_bER: NovaScreen (NVS) Nuclear Receptor Binding Assay for bovine Estrogen Receptor (ER) (AID 2283345);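 also: actives lower the bound radioligand count which means they displace the ER ligand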
# Outline: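 Scintillation counting of displaced radioligand gave the readout; bovine uterine membrane extract supplied the receptor. Measured 18 h post-dose, normalized to DMSO baseline. Single 25 uM duplicate screen preceded concentration-response follow-up.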
# PGR (gene 5241) = PGR (gene 5241) (UniProt P06401); assay: NVS_NR_hPR: NovaScreen (NVS) Nuclear Receptor Binding Assay for human Progestron Receptor (PR) (AID 2283360);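 also: active means loss of bound radioligand signal versus DMSO baseline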
# Outline: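 T47D lysate; tritiated or iodinated radioligand; scintillation count at 18 h. DMSO = negative control/baseline. Primary: 25 uM, duplicate. Secondary: concentration series for actives.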
# [4] = target: Estrogen receptor (Homo sapiens) (UniProt P03372); assay: OT_ER_ERaERa_1440: Odyssey Thera (OT) 24-hour HEK293T Protein-Complementation Assay for Estrogen Receptor-alpha/-alpha Homodimer (AID 2283349);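 also: hits raise fluorescence above DMSO for agonists and antagonists alike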
# Outline: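 Cells (HEK293T) carrying the fragment-tagged ERα LBD (aa 310-547) pair are treated with chemical for 24 hours. Nuclear and/or cytoplasmic fluorescence is then quantified on a laser scanning cytometer. Activity is scored as signal gain against DMSO.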
# [5] = target: Estrogen receptor (Homo sapiens) (UniProt P03372); assay: OT_ER_ERaERa_0480: Odyssey Thera (OT) 8-hour HEK293T Protein-Complementation Assay for Estrogen Receptor-alpha/-alpha Homodimer (AID 2283351);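 also: rise in fluorescence from reassembled reporter fragments on ERα LBD homodimer in nucleus or whole cell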
# Outline: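 HEK293T cells stably expressing a PCA pair of ER alpha LBD (residues 310-547) were dosed for 8 hours. The gain in fluorescence intensity, nuclear for agonists and whole-cell for antagonists, was measured by laser scanning cytometry against DMSO vehicle.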
# [6] = target: Estrogen receptor (Homo sapiens) + Estrogen receptor beta (Homo sapiens) (UniProt P03372+Q92731); assay: OT_ER_ERaERb_1440: Odyssey Thera (OT) 24-hour HEK293T Protein-Complementation Assay for Estrogen Receptor-alpha/-beta Homodimer (AID 2283356);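 also: heteromer of ER alpha and ER beta binding domains; hits raise reporter fluorescence and both agonists and antagonists give an increase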
# Outline: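 24 h exposure; HEK293T PCA cells with ERα/ERβ LBD fragments; signal rise in nuclear or whole-cell fluorescence over vehicle.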
# [7] = target: Estrogen receptor beta (Homo sapiens) (UniProt Q92731); assay: OT_ER_ERbERb_0480: Odyssey Thera (OT) 8-hour HEK293T Protein-Complementation Assay for Estrogen Receptor-beta/-beta Homodimer (AID 2283357);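 also: active means signal gain over DMSO baseline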
# Outline: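 Homodimerization of ER-beta LBD measured by protein-fragment complementation in HEK293T; 8 h dosing; fixed, Draq5 counterstain; fluorescence intensity gain over DMSO baseline, positive fitting direction; laser scanning cytometry.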
# [8] = target: Bile acid receptor (Homo sapiens) (UniProt Q96RI1); assay: NVS_NR_hFXR_Agonist: NovaScreen (NVS) Nuclear Receptor Binding Assay for human Farnesoid X Receptor Agonism (FXR) (AID 2283347)
# Outline: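 Agonist-mode FXR assay read by time-resolved FRET 1 h after compound addition, using isolated human receptor protein without cells. Duplicate 25 uM single-point primary screen, concentration series for confirmed actives; DMSO as baseline.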
# [9] = target: Androgen Receptor/SRC-1 Co-activator, AR (gene 367) (UniProt P10275); assay: OT_AR_ARSRC1_0960: Odyssey Thera (OT) 16-hour HEK293T Protein-Complementation Assay for Androgen Receptor/SRC-1 Co-activator (AID 2283353);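 also: actives raise the signal above DMSO so potency reflects increased AR and SRC-1 complex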
# Outline: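 Endpoint is gain-of-signal N/C fluorescence ratio in the 488 nm channel versus DMSO, from at least 400 cells per image, measured 16 h post-dosing. Cells: HEK293T stably carrying split-Venus AR/SRC-1 complementation constructs.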
# [10] = target: Androgen Receptor/SRC-1 Co-activator, AR (gene 367) (UniProt P10275); assay: OT_AR_ARSRC1_0480: Odyssey Thera (OT) 8-hour HEK293T Protein-Complementation Assay for Androgen Receptor/SRC-1 Co-activator (AID 2283354);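 also: hits raise the complementation signal above DMSO so AC50 marks enhancers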
# Outline: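 Split-Venus PCA, stable HEK293T, AR/SRC-1 fusions; 8 h exposure. Readout: 488nm N/C fluorescence ratio, ≥400 cells/image; fitted upward vs DMSO baseline.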
# [11] = target: human Peroxisome Proliferator-activated Receptor alpha (PPARa), PPARA (gene 5465) (UniProt Q07869); assay: NVS_NR_hPPARa: NovaScreen (NVS) Nuclear Receptor Binding Assay for human Peroxisome Proliferator-activated Receptor alpha (PPARa) (AID 2283359);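 also: activity means loss of TR-FRET signal versus DMSO baseline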
# Outline: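 TR-FRET signal measured at 1 h post-dosing; loss-of-signal versus DMSO negative control taken as activity. Extracted gene-protein, cell-free format. Initial single-point duplicates at 25 uM, then concentration-response retests.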
# [12] = target: rat Mineralocorticoid Receptor (MR), Nr3c2 (gene 25672) (UniProt P22199); assay: NVS_NR_rMR: NovaScreen (NVS) Nuclear Receptor Binding Assay for rat Mineralocorticoid Receptor (MR) (AID 2283355)
# Outline: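 Radioligand displacement, scintillation readout; tissue source adrenalectomized rat brain supernatant. Read 24 h post-dose. Screened in duplicate at 25 uM, DMSO negative control, controls on every plate; actives re-run in concentration series.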
# [13] = target: Retinoic acid receptor alpha (Homo sapiens) (UniProt P10276); assay: NVS_NR_hRARa_Agonist: NovaScreen (NVS) Nuclear Receptor Binding Assay for human Retinoic Acid Alpha Receptor Agonism (RAR) (AID 2283361)
# Outline: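 TR-FRET signal, 2 h post-dosing; cell-free extracted protein; DMSO = baseline, positive fitting direction; 25 uM single-point duplicate, then concentration series for actives.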
# Sequence of human Peroxisome Proliferator-activated Receptor alpha (PPARa), PPARA (gene 5465) (Q07869 whole entry, looked up): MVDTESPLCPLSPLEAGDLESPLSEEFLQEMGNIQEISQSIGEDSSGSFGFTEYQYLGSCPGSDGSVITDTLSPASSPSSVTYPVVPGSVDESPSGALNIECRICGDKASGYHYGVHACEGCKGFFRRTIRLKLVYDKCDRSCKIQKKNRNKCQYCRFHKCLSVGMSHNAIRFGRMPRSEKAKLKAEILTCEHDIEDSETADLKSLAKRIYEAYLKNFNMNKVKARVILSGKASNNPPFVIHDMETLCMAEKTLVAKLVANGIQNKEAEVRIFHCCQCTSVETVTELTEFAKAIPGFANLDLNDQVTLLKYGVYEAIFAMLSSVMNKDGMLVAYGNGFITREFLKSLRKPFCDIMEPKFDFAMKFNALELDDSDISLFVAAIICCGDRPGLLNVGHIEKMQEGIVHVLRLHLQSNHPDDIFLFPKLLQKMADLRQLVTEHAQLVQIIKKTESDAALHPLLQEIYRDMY
# Sequence of chimpanzee Androgen Receptor (AR), AR (gene 747460) (O97775 whole entry, looked up): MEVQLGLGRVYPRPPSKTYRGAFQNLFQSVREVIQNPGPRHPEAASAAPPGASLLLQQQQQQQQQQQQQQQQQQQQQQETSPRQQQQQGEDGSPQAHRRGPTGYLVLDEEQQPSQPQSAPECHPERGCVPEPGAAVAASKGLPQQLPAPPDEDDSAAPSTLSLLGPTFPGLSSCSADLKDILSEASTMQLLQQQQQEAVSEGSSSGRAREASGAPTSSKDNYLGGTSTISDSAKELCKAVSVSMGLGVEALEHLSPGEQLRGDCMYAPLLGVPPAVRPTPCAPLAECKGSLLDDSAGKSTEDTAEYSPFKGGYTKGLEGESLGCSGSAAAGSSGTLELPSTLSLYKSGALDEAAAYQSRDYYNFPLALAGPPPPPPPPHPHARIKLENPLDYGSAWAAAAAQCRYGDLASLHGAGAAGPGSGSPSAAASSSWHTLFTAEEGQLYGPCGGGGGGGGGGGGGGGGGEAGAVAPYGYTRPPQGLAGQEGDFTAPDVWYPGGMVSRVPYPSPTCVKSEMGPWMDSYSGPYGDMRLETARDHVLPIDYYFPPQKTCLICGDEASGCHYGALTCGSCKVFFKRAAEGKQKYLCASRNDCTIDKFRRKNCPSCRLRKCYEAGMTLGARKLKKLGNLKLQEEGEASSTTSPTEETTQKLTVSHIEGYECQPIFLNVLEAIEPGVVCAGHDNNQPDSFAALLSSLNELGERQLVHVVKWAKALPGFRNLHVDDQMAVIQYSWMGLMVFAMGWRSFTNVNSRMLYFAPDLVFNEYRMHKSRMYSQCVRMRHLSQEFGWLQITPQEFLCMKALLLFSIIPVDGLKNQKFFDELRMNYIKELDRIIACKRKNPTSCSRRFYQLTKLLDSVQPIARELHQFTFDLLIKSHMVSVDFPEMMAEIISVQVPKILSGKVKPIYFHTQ
# Sequence of Androgen Receptor/SRC-1 Co-activator, AR (gene 367) (P10275 whole entry, looked up, the tested form may be a part): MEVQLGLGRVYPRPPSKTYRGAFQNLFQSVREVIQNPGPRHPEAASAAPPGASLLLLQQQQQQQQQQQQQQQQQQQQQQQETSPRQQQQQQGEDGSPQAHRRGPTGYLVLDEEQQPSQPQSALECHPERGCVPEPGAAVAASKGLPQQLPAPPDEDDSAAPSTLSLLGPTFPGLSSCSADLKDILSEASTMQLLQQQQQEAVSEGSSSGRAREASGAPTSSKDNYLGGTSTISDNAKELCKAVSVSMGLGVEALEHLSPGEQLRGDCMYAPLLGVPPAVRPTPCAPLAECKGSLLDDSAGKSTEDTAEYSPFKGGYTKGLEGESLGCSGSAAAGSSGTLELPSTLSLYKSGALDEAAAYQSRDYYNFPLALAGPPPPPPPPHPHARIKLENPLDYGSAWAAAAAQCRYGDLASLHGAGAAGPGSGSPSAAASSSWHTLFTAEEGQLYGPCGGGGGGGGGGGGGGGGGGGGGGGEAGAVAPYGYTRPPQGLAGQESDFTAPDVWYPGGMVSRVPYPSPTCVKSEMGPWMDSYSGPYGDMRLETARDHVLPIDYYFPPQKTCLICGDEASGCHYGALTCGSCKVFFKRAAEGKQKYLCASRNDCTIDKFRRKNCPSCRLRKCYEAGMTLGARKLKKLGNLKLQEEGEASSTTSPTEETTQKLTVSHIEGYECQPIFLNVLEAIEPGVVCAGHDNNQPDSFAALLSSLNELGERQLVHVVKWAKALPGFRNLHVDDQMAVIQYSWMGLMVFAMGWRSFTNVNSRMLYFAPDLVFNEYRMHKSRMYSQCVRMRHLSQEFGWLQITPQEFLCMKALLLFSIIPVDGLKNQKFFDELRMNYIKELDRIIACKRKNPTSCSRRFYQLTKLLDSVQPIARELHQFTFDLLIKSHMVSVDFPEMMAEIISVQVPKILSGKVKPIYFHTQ
# Sequence of Estrogen receptor beta (Homo sapiens) (Q92731 whole entry, looked up, the tested form may be a part): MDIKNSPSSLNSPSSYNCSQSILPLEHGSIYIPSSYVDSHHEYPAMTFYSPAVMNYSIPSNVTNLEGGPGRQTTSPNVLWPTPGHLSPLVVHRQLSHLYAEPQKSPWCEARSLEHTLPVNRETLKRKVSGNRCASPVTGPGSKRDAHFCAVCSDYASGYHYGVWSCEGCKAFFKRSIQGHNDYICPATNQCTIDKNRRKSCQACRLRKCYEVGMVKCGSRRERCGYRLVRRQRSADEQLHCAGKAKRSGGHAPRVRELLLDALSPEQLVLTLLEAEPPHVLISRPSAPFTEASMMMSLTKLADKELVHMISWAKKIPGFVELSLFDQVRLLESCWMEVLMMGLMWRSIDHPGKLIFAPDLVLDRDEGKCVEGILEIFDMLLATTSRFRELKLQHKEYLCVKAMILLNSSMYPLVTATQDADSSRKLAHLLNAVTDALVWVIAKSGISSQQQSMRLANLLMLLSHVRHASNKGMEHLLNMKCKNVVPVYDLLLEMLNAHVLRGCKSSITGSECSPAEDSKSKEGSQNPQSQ
# Sequence of Estrogen receptor (Homo sapiens) + Estrogen receptor beta (Homo sapiens) (P03372 whole entry, looked up, the tested form may be a part): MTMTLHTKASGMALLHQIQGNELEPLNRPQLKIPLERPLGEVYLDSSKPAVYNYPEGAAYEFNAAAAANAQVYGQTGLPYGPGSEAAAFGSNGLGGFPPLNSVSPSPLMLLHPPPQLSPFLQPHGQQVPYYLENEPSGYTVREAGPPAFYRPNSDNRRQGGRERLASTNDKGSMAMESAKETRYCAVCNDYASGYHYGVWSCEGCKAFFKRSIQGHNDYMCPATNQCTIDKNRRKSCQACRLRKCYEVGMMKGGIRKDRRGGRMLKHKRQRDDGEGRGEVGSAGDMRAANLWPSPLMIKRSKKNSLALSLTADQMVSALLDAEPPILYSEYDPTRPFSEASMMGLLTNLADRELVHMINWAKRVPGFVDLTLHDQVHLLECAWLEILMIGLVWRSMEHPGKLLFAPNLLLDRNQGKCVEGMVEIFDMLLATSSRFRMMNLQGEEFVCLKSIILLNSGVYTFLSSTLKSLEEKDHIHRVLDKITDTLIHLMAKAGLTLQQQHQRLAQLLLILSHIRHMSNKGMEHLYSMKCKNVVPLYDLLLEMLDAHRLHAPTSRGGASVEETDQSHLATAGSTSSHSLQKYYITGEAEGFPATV
# Sequence of Estrogen receptor (Homo sapiens) + Estrogen receptor beta (Homo sapiens) (Q92731 whole entry, looked up, the tested form may be a part): as the sequence (Q92731 whole entry, looked up, the tested form may be a part) above
# Sequence of Estrogen receptor (Homo sapiens) (P03372 whole entry, looked up, the tested form may be a part): as the sequence (P03372 whole entry, looked up, the tested form may be a part) above
# Sequence of Bile acid receptor (Homo sapiens) (Q96RI1 whole entry, looked up): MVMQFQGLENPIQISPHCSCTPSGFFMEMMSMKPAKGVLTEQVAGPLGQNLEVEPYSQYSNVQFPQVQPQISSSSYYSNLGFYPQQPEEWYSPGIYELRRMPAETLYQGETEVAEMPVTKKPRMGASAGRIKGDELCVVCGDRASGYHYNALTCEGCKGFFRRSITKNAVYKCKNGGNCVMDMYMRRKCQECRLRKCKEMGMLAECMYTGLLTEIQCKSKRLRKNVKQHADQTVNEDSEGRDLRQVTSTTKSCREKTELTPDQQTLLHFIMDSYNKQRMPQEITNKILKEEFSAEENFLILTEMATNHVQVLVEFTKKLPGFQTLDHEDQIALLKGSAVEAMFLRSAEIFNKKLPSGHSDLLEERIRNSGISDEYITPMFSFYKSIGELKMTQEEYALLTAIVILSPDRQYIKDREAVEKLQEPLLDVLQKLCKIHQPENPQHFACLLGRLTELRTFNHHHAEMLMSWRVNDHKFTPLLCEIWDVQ
smiles,measurement,setting,value
O=C(CCl)CCl,outcome,[1],inactive
CCCCCCCCCl,outcome,[2],inactive
Nc1ccc(-c2ccc(N)c(Cl)c2)cc1Cl,outcome,[3],inactive
same,AC50,PGR (gene 5241),41.1 µM (active)
ClC(Cl)=C(Cl)C(Cl)=C(Cl)Cl,outcome,[4],inactive
same,outcome,[5],inactive
OCC(O)CCl (centres undefined),outcome,[4],inactive
same,outcome,[5],inactive
O=C(Nc1ccc2[nH]ccc2c1)c1cc2cc(F)ccc2n1Cc1cccc(F)c1,outcome,[1],inactive
same,outcome,[4],inactive
same,outcome,[5],inactive
CCC[CH2][Sn]([Cl])([Cl])[Cl],AC50,[2],25 µM (active)
same,outcome,[4],inactive
same,outcome,[5],inactive
BrCCBr,outcome,[1],inactive
same,outcome,[4],inactive
same,outcome,[5],inactive
same,outcome,[6],inactive
same,outcome,[7],inactive
CNC(=O)O/N=C/C(C)(C)S(C)=O (centres undefined),outcome,[2],inactive
same,outcome,[4],inactive
same,outcome,[5],inactive
same,outcome,[6],inactive
same,outcome,[7],inactive
CC1(C)CCC(Cc2ccc(Cl)cc2)C1(O)Cn1cncn1 (centres undefined),AC50,[2],6.82 µM (active)
same,outcome,[1],inactive
same,outcome,[4],inactive
same,outcome,[5],inactive
O=C1C2(Cl)C3(Cl)C4(Cl)C(Cl)(Cl)C5(Cl)C3(Cl)C1(Cl)C5(Cl)C24Cl (centres undefined),outcome,[2],inactive
same,outcome,[8],inactive
same,AC50,[9],19.2 µM (active) and 46.6 µM (active) and 26 µM (active)
same,AC50,[10],28.5 µM (active) and 76.6 µM (active) and 31.5 µM (active)
same,outcome,[11],inactive
O=C/C=C/c1ccccc1,outcome,[4],inactive
same,outcome,[5],inactive
Cl/C=C\C[N+]12CN3CN(CN(C3)C1)C2,AC50,[2],1.43 µM (active)
same,outcome,[4],inactive
same,outcome,[5],inactive
same,AC50,[9],76.6 µM (active)
same,AC50,[10],91.5 µM (active)
same,AC50,[6],11.6 µM (active)
same,outcome,[7],inactive
O=C1CCCN1,outcome,[1],inactive
same,outcome,[4],inactive
same,outcome,[5],inactive
CC(C)(C)c1cc(O)ccc1O,outcome,[1],inactive
same,outcome,[4],inactive
same,outcome,[5],inactive
CCC1(c2ccc(N)cc2)CCC(=O)NC1=O (centres undefined),outcome,[1],inactive
same,outcome,[4],inactive
same,outcome,[5],inactive
same,outcome,[9],inactive
same,outcome,[10],inactive
C1CCC(NC2CCCCC2)CC1,outcome,[4],inactive
same,outcome,[5],inactive
O=C1C(Cl)=C(Cl)C(=O)c2ccccc21,AC50,[4],11.9 µM (active)
same,AC50,[5],11.9 µM (active)
CCNc1nc(NC(C)(C)C)nc(SC)n1,outcome,[2],inactive
N#CCCO,outcome,[2],inactive
COc1cc(-c2ccc(N)c(OC)c2)ccc1N,AC50,[2],18.5 µM (active) and 25 µM (active)
same,outcome,[12],inactive
same,AC50,[11],14.1 µM (active)
same,outcome,[11],inactive
same,outcome,[13],inactive
Cc1ccc(N)cc1Cl,outcome,[2],inactive
same,outcome,[4],inactive
same,outcome,[5],inactive
same,AC50,[6],15.3 µM (active)
same,outcome,[7],inactive
